Source: PubChem BioAssay (several laboratories)
PrP UTR inh – suppresses PrP 5' UTR mRNA reporter expression | cell-based PrP 5' UTR mRNA reporter, plate reader | inhibition, % (no concentration beside the values) | hit rate 0.35% among 340,000 | AID 488862; in the data active means inhibition above about 52%
PfHsp40 yeast – compounds rescuing yeast from Plasmodium falciparum HSP40 toxicity. growth rescue, % at 12.5 µM. hit rate 0.68% among 340,000. S. cerevisiae expressing PfHsp40, growth rescue, ATP luminescence; in the data active means growth rescue above about 28%, passing the limit was not always enough; inconclusive means no clear call, values can overlap the other calls;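 further: yeast W303a lacking pdr1 and pdr3 grown in galactose medium; growth measured after three days at 30 °C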
TcdB inh – TcdB glycohydrolase inhibition. P18177. TcdB glycohydrolase enzymatic assay, plate reader. inhibition, % at 9.99 µM. hit rate 0.24% among 350,000. AID 652162; in the data active means inhibition above about 10%
ugtP null kill – kills S. aureus RN4220 lacking UgtP | hit rate 0.54% among 330,000 | S. aureus RN4220 ugtP deletion, OD600 growth, 16 h | growth inhibition, % (concentration not given with the values); in the data active means growth inhibition above about 68%
RN4220 kill – kills Staphylococcus aureus RN4220; S. aureus RN4220 growth, OD600, 16 h; inhibition, % (test concentration not listed); hit rate 0.33% among 330,000; AID 1259311; in the data active means inhibition above about 85%
PrP UTR cherry – prion 5' UTR mRNA inhibition, cherry-pick retest; shares compounds with PrP UTR inh; cell-based prion protein 5' UTR reporter, plate reader; inhibition, % at 2.5 µM; hit rate 48% among 1,100; in the data active means inhibition above about 54%; inconclusive means no clear call, values can overlap the other calls
Hits are given with their value; – = inactive; ? = inconclusive; · = no result given. Compounds with a hit are over-represented: about 1.2% of the library has one in this group of screens.

SMILES | PrP UTR inh | PfHsp40 yeast | TcdB inh | ugtP null kill | RN4220 kill | PrP UTR cherry
COc1ccc2c(c1)/C(=C/c1cc(OC)c(OC)c(OC)c1)C(=O)N2 | 64.2 | – | – | · | · | 73.1
Cc1c(C(=O)OCCOC(C)C)[nH]c2c1C(=O)CC(c1ccco1)C2 (stereo not drawn) | 65.5 | – | · | – | – | 90.4
C=C(C=O)CC1CC(O)[C@]2(C)OC3CC4OC5C[C@]6(C)O[C@]7(C)CCC8OC9C[C@]%10(C)OC%11C(C)=CC(=O)OC%11CC%10OC9C[C@@H](C)C8OC7CC6O[C@]5(C)CC5OC5C4OC3CC2O1 (stereo partly drawn) | 85.1 | · | · | · | · | 97.6
O=C(O)c1ccc2c(c1)C(=O)/C(=C\c1ccco1)C2=O | – | – | – | – | – | ·
CCCc1c(C(=O)Nc2ccc(C(F)(F)F)cc2)cnn1-c1ccccc1 | 65.1 | – | – | – | – | –
CCN1C/C(=C/c2cccc([N+](=O)[O-])c2)C(=O)/C(=C/c2cccc([N+](=O)[O-])c2)C1 | 66.5 | – | · | – | – | 61.2
CSc1ccc(COC(=O)c2cc([N+](=O)[O-])ccc2N2CCOCC2)cc1 | 72 | – | – | – | – | 89
CC(=O)OCC(=O)C1CCC2C3CCC4=CC(=O)CC[C@]4(C)C3CC[C@]12C (stereo partly drawn) | · | · | · | – | – | ·
c1c2c(cc3sc(N4CCOCC4)nc13)OCCO2 | 56.1 | – | · | – | – | ?
Cc1cc(C(=O)N/N=C/c2ccc([N+](=O)[O-])s2)n[nH]1 | – | – | – | · | · | ·
c1ccc(-c2noc(-c3ccc4ccccc4c3)n2)nc1 | 89.0 | – | · | – | – | 86.7
CCc1ccn2cc(-c3ccc4c(c3)OCO4)nc2c1 | 74.4 | – | – | – | – | 83.9
Cc1ccc(C(=O)NN=Cc2cccn2C)cn1 | · | · | · | – | – | ·
O=C(C[C@@H]1C[C@@H]2c3cc(NC(=O)CC4CC4)ccc3O[C@@H]2[C@H](CO)O1)NCc1cc(F)ccc1F | · | · | – | · | · | ·
CO[C@H]1CN(C)C(=O)c2ccc(NC(=O)c3ccno3)cc2OC[C@H](C)N(C(=O)C2CCC2)C[C@H]1C | · | · | – | · | · | ·
Cc1cc(N2C(=O)C(O)=C(C(=O)c3ccco3)C2c2ccc(O)cc2)no1 (stereo not drawn) | – | – | · | – | – | ·
CCC(=O)N1CC2(C1)[C@@H](c1ccccc1)[C@H](CO)N2C(=O)c1cccnc1 | · | · | – | · | · | ·
C[C@@H]1CN([C@H](C)CO)C(=O)c2cc(NC(=O)NC3CCCCC3)ccc2O[C@H]1CN(C)Cc1ccc(Cl)c(Cl)c1 | · | · | – | · | · | ·
CCC(=O)Nc1ccc2c(c1)C(=O)N(C)C[C@H](OC)[C@@H](C)CN(C(=O)NC(C)C)[C@H](C)CO2 | · | · | – | · | · | ·
CN(C)C(=O)C[C@@H]1CC[C@H]2[C@H](COc3ccc(NC(=O)Nc4cccc(Cl)c4)cc3C(=O)N2C)O1 | · | · | – | · | · | ·
CC(=O)OCC(=O)Nc1ccccc1C | 76.2 | – | – | – | – | –
C[C@H]1CN([C@@H](C)CO)C(=O)c2cc(NC(=O)C3CCCCC3)ccc2O[C@@H]1CN(C)Cc1ccc(C(=O)O)cc1 | · | · | – | · | · | ·
Cc1cc(O)c(C(=O)/C=C/c2cccc([N+](=O)[O-])c2)c(=O)o1 | – | – | – | · | · | ·
O=C(O)c1ccc(C=NN=Cc2ccco2)cc1 | 62.0 | – | – | · | · | –
COc1ccc(NC(=O)N(C)C[C@H]2Oc3ncc(C#C[C@@H](C)O)cc3C(=O)N([C@H](C)CO)C[C@@H]2C)cc1 | · | · | – | · | · | ·
SMILES | PrP UTR inh | PfHsp40 yeast | TcdB inh | ugtP null kill | RN4220 kill | PrP UTR cherry
C(=NN1CCCCCC1)c1ccc2ccccc2n1 | 93.9 | – | – | – | – | 91.1
CC(=O)c1sc2c(c1OC(=O)c1ccc(Cl)cc1Cl)c(=O)n(-c1ccccc1)c(=S)n2-c1ccccc1 | 76 | – | – | – | – | 62
O=C(/C=C\Nc1ccc2c(c1)OCO2)c1ccccn1 | 80.5 | – | · | – | – | 77.6
CC(=O)OC[C@]12CCC(C)=C[C@H]1O[C@@H]1[C@H](O)[C@@H](OC(C)=O)[C@@]2(C)[C@]12CO2 | 89.8 | · | – | – | – | 96.5
ON=Cc1ccc2ccccc2n1 | · | · | · | – | – | ·
CC(=O)Nc1ccc2c(c1)C(=O)N(C)[C@@H]1CC[C@H](CC(=O)NCCCN3CCOCC3)O[C@@H]1CO2 | · | · | – | · | · | ·
Cc1cc(Cl)ccc1NC(=S)N1CCN(Cc2ccccc2)CC1 | 51.1 | – | · | – | – | –
CCOC(=O)C1(Cc2ccccc2)CCCCCC1=O (stereo not drawn) | 55.4 | – | – | · | · | –
COc1cc(-c2noc(C)c2/C=C/c2ccc(OC(C)=O)cc2)cc(OC)c1OC | 63.6 | – | – | · | · | 84.7
COc1ccc(S(=O)(=O)N2CC[C@@H]3[C@H](CO)Nc4ccc(C#Cc5cccnc5)cc4[C@@H]32)cc1 | · | · | – | · | · | ·
O=C(NC1=NCCS1)c1ccccc1Cl | – | – | – | – | – | ·
CN(C)c1ccc(/C=C2\SC(N3CCCCC3)=NC2=O)cc1 | 56.9 | – | – | – | – | –
COc1ccc(NC(=S)NCc2cccs2)cc1 | 75.3 | – | – | – | – | –
NCCNCCNCCN | 89.3 | – | – | · | · | –
CCCCN1/C(=C/c2cccc[n+]2C)Sc2cc(NC(C)=O)ccc21 | – | – | – | – | – | ·
COC(=O)c1c(C)nc2ccccc2c1-c1ccccc1 | – | – | · | – | – | ·
CCNC(=S)N/N=C(\C)c1ccc(N2CCOCC2)cc1 | – | – | – | · | · | ·
COC(=O)c1ccc(-n2c(CCC(=O)O)ccc2-c2ccc(C)cc2)cc1 | – | – | · | – | – | ·
COc1cc(/C=C2\COC/C(=C\c3cc(OC)c(OC)c(OC)c3)C2=O)cc(OC)c1OC | 89 | – | – | – | – | 97
COc1cccc(S(=O)(=O)N(C)C[C@H]2Oc3cc(C4=CCCC4)ccc3S(=O)(=O)N([C@H](C)CO)C[C@H]2C)c1 | · | · | – | · | · | ·
COc1ccc(CCc2cc(OC)c(OC)c(OC)c2)cc1 | 57.3 | – | – | · | · | 88.1
O=C(Nc1nnc(-c2ccccc2)o1)NC1CCCCC1 | 78 | – | · | – | – | –
Cc1cccc(N(NC(=O)C(C)(C)O)C(=O)c2ccccc2)c1 | 67.5 | – | · | – | – | –
Cc1cc(C)nc(Sc2ncnc(N)c2[N+](=O)[O-])n1 | 55.8 | – | – | – | – | –
COC(=O)c1ccc2c(c1)c(-c1ccccc1)c(-c1ccccc1)n2C | 84.6 | – | – | – | – | –
SMILES | PrP UTR inh | PfHsp40 yeast | TcdB inh | ugtP null kill | RN4220 kill | PrP UTR cherry
CC(=NNC(=O)CSc1nc2ccccc2n1C)c1ccncc1 | · | · | · | – | – | ·
O=[N+]([O-])c1ccc(NC(=S)NCc2ccncc2)cc1 | – | – | – | – | – | ·
Cc1ccccc1C(=O)N1CCC(C(=O)Nc2nccs2)CC1 | 88.0 | – | · | – | – | –
COC(=O)C(=O)C1CCc2c(Cl)cc(OC)c(OC)c2C1=O (stereo not drawn) | 94 | – | – | · | · | –
CCN1/C(=C\C=C\C2=[N+](CC)c3ccccc3C2(C)C)C(C)(C)c2ccccc21 | 63.2 | 121.1 | · | 100.4 | 100.2 | 67.1
CNC[C@@H]1Oc2cc(C#CC3CCCCC3)ccc2S(=O)(=O)N([C@@H](C)CO)C[C@H]1C | · | · | – | · | · | ·
CC(=NNC(=O)COc1cccc(Br)c1)c1ccc2c(c1)OCCO2 | · | · | · | – | – | ·
CCN1C(=O)N[C@@H](CCc2ccccc2)[C@H](C(C)=O)[C@H]1C | 66.0 | – | – | · | · | –
COc1cc(C=NNC(=O)CCN2CCCCC2)ccc1O | · | · | · | – | – | ·
COCC(=O)Nc1ccc2c(c1)C(=O)N(C)C[C@H](OC)[C@@H](C)CN(C(=O)c1ccccc1F)[C@@H](C)CO2 | · | · | – | · | · | ·
